Drawing on article PMC7862700, “An all-to-all approach to the identification of sequence-specific readers for epigenetic DNA modifications on cytosine”, this text covers binding signal for seven sequences.

What all share (experiment): DAPPL (digital affinity profiling via proximity ligation, sequencing); 10 mM Tris-HCl pH 7.5, 50 mM NaCl, 1 mM DTT, 4% glycerol, room temperature, 30 min; GST-TFs on glutathione beads, 16-mer random dsDNA library, 0.1% formaldehyde crosslink after washing; high values mean tight binding
What all share (settings): protein: recombinant; tags: N-terminal GST; dsDNA, one strand shown

The target of one assay is T1, FLI1 (Homo sapiens, UniProt Q01543 1-452).
T1 sequence: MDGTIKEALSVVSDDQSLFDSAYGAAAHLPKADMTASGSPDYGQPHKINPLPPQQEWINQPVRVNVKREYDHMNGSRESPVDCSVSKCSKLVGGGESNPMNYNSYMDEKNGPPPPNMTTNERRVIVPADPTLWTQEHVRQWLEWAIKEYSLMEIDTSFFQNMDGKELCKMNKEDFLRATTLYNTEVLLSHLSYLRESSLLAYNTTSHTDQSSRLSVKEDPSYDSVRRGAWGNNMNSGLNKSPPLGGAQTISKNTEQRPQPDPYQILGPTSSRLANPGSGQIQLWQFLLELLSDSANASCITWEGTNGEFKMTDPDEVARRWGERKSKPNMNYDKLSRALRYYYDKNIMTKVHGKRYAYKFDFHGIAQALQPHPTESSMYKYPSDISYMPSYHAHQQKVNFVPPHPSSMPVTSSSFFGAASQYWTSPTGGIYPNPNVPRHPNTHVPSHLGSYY
In short, it runs like this:
(§1)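 After expression in yeast as GST fusions, human transcription factors were bound to glutathione beads, DNA-barcoded and mixed with a tag-only sample. The pools were incubated with 200 nmole of a 16-mer random double-stranded DNA library in Tris/NaCl/DTT/glycerol buffer (30 min, room temperature), washed and crosslinked with 0.1% formaldehyde. Proximity ligation with BsaI/T4 ligase ran for 1 h at 37 °C, before PCR amplification and sequencing on an Illumina NextSeq500. Binding signal is a hexamer's read frequency for a factor divided by its frequency for the tag-only sample.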

For the next assay, the target named is T2, ELK1 (Homo sapiens, UniProt P19419 1-428).
T2 sequence: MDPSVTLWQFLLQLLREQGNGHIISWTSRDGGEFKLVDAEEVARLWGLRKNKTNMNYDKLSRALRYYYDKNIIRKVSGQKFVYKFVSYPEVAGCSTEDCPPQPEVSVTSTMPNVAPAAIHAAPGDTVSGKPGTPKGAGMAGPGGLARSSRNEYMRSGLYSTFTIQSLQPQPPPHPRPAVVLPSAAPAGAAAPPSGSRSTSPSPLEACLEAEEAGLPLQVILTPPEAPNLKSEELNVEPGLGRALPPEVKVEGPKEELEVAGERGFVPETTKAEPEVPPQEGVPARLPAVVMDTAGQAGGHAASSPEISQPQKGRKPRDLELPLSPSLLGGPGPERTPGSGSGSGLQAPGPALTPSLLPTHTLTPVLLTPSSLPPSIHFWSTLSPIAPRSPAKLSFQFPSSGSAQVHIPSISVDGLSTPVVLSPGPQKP
Put shortly:
as §1

In a further assay the target is T3, GABPA (Homo sapiens, UniProt Q06546 1-454).
T3 sequence: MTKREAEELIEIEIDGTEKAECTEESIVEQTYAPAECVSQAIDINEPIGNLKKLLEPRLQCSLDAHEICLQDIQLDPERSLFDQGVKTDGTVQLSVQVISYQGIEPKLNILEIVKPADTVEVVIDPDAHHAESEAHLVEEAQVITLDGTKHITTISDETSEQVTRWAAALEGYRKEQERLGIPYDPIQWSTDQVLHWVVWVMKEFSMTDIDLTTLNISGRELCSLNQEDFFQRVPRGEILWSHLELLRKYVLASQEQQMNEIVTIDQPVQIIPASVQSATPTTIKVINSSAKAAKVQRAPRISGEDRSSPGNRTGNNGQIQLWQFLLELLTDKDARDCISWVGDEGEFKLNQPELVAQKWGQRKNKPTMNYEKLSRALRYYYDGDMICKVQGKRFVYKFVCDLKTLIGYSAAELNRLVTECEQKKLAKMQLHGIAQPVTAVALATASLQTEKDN
In short, it runs like this: as §1

A further assay has as its target T4, ERG (Homo sapiens, UniProt P11308 1-479).
T4 sequence: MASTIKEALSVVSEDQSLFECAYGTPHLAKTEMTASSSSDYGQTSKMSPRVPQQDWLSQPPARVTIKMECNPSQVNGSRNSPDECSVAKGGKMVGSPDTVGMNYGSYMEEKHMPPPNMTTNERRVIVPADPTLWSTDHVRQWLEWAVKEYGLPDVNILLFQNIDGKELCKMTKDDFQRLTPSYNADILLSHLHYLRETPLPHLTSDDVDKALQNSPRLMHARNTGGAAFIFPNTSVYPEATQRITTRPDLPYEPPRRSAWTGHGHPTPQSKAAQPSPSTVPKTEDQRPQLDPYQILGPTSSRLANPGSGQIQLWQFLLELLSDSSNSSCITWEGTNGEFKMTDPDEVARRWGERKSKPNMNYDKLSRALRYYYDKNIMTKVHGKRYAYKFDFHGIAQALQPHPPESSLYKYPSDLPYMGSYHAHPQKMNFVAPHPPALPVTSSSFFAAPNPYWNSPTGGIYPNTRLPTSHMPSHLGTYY
In short, it runs like this:
as §1

The target in a further assay is ELF1 (Homo sapiens, UniProt P32519 1-619). Put shortly: as §1
Another assay addresses T5, EHF (Homo sapiens, UniProt Q9NZC4 1-300).
T5 sequence: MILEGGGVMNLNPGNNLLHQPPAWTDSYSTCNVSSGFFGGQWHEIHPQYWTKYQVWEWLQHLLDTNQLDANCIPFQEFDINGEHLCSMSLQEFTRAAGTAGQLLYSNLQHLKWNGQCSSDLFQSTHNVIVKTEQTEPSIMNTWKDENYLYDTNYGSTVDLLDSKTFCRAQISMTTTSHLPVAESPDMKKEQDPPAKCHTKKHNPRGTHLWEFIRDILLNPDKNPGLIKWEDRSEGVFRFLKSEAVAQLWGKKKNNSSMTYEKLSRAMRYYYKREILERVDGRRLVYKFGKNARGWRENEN
In short, it runs like this:
as §1

For a further assay, the target named is SPI1 (Homo sapiens, UniProt P17947 1-270). Put shortly: as §1
Another assay concerns the target SPIB (Homo sapiens, UniProt Q01892 1-262). Put shortly:
as §1

For another assay, the target named is T6, ELK3 (Homo sapiens, UniProt P41970 1-407).
T6 sequence: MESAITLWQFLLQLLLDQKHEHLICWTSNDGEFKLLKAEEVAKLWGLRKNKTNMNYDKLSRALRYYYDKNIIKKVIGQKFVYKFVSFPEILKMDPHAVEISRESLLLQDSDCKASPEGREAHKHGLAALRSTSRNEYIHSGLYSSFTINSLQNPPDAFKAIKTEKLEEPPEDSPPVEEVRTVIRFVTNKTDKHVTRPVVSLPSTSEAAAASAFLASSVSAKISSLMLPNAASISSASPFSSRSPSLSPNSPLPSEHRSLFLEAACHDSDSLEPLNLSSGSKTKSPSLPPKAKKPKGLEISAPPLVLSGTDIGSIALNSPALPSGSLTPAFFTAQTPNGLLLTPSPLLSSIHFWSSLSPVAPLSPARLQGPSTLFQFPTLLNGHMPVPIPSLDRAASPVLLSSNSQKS
In short, it runs like this:
as §1

Chain of ELF1 (P32519 whole entry): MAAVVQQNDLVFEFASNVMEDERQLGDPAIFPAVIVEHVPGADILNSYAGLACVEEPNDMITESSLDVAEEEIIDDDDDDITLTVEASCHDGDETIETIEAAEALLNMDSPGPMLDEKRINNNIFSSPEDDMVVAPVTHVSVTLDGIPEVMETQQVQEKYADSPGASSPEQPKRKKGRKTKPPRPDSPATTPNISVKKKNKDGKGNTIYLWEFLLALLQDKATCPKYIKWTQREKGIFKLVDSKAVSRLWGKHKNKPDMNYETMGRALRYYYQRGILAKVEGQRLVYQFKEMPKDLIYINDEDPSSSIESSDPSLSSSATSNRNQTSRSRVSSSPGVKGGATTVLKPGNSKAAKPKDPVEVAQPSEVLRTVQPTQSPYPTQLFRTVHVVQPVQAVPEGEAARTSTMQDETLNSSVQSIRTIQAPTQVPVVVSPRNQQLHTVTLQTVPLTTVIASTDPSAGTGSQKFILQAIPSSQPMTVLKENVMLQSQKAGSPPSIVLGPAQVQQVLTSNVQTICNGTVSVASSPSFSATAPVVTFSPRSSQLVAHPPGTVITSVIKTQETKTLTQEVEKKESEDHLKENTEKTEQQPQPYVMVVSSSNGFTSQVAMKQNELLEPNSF
Chain of SPIB (Q01892 whole entry): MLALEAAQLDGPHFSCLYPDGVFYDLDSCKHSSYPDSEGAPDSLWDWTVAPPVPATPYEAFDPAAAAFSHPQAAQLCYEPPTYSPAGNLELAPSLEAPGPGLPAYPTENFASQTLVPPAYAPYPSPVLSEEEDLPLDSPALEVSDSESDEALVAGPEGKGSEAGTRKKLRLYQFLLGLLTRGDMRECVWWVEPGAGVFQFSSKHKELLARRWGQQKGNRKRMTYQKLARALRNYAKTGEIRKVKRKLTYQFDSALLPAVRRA

With CTCTCT, the binding signal in the assay with FLI1 was 1.77 fold enrichment (6-mer frequency, TF over GST control); in the assay with ELK1, 1.78 fold enrichment (6-mer frequency, TF over GST control); in the assay with GABPA it was 1.56 fold enrichment (6-mer frequency, TF over GST control); in the assay with ERG, 1.62 fold enrichment (6-mer frequency, TF over GST control); with ELF1, 1.76 fold enrichment (6-mer frequency, TF over GST control); with EHF, 1.66 fold enrichment (6-mer frequency, TF over GST control). The binding signal with SPI1 was 1.53 fold enrichment (6-mer frequency, TF over GST control); in the assay with SPIB it was 1.56 fold enrichment (6-mer frequency, TF over GST control); with ELK3, 1.49 fold enrichment (6-mer frequency, TF over GST control).
In the case of GATTCC, the binding signal with FLI1 was 1.19 fold enrichment (6-mer frequency, TF over GST control); with ELK1, 1.05 fold enrichment (6-mer frequency, TF over GST control); with GABPA, 1.08 fold enrichment (6-mer frequency, TF over GST control); in the assay with ERG, 1.2 fold enrichment (6-mer frequency, TF over GST control); with ELF1, 1.18 fold enrichment (6-mer frequency, TF over GST control); with EHF it was 1.15 fold enrichment (6-mer frequency, TF over GST control). For the same sequence, the binding signal was 1.14 fold enrichment (6-mer frequency, TF over GST control) in the assay with SPI1; 1.16 fold enrichment (6-mer frequency, TF over GST control) with SPIB; 1.17 fold enrichment (6-mer frequency, TF over GST control) in the assay with ELK3.
For the sequence TCAACC, the binding signal with FLI1 is 1.23 fold enrichment (6-mer frequency, TF over GST control); with ELK1 it was 1.24 fold enrichment (6-mer frequency, TF over GST control); with GABPA, 1.22 fold enrichment (6-mer frequency, TF over GST control); with ERG, 1.14 fold enrichment (6-mer frequency, TF over GST control); with ELF1, 1.16 fold enrichment (6-mer frequency, TF over GST control); with EHF it was 1.15 fold enrichment (6-mer frequency, TF over GST control). Besides, the binding signal is 1.16 fold enrichment (6-mer frequency, TF over GST control) with SPI1; 1.17 fold enrichment (6-mer frequency, TF over GST control) in the assay with SPIB; 1.32 fold enrichment (6-mer frequency, TF over GST control) with ELK3.
With CACGTA, the binding signal was 1.1 fold enrichment (6-mer frequency, TF over GST control) with FLI1; 1.18 fold enrichment (6-mer frequency, TF over GST control) in the assay with ELK1; 1.23 fold enrichment (6-mer frequency, TF over GST control) with GABPA; 1.1 fold enrichment (6-mer frequency, TF over GST control) with ERG; 1.13 fold enrichment (6-mer frequency, TF over GST control) with ELF1; 1.11 fold enrichment (6-mer frequency, TF over GST control) in the assay with EHF. Further, the binding signal is 1.12 fold enrichment (6-mer frequency, TF over GST control) with SPI1; 1.17 fold enrichment (6-mer frequency, TF over GST control) in the assay with SPIB; 1.12 fold enrichment (6-mer frequency, TF over GST control) with ELK3.
In the case of TGCGCT, the binding signal in the assay with FLI1 was 1.27 fold enrichment (6-mer frequency, TF over GST control); with ELK1 it was 1.3 fold enrichment (6-mer frequency, TF over GST control); with GABPA, 1.13 fold enrichment (6-mer frequency, TF over GST control); with ERG it was 1.25 fold enrichment (6-mer frequency, TF over GST control); in the assay with ELF1, 1.19 fold enrichment (6-mer frequency, TF over GST control); with EHF it was 1.25 fold enrichment (6-mer frequency, TF over GST control). Moreover, the binding signal with SPI1 is 1.11 fold enrichment (6-mer frequency, TF over GST control); in the assay with SPIB, 1.31 fold enrichment (6-mer frequency, TF over GST control); with ELK3, 1.25 fold enrichment (6-mer frequency, TF over GST control).
In the case of TCTGCA, the binding signal with FLI1 was 1.42 fold enrichment (6-mer frequency, TF over GST control); with ELK1, 1.4 fold enrichment (6-mer frequency, TF over GST control); in the assay with GABPA it was 1.31 fold enrichment (6-mer frequency, TF over GST control); with ERG it was 1.25 fold enrichment (6-mer frequency, TF over GST control); with ELF1, 1.3 fold enrichment (6-mer frequency, TF over GST control); in the assay with EHF, 1.27 fold enrichment (6-mer frequency, TF over GST control). The binding signal in the assay with SPI1 was 1.33 fold enrichment (6-mer frequency, TF over GST control); with SPIB, 1.41 fold enrichment (6-mer frequency, TF over GST control); in the assay with ELK3, 1.48 fold enrichment (6-mer frequency, TF over GST control).
TACCAT: the binding signal in the assay with FLI1 was 1.22 fold enrichment (6-mer frequency, TF over GST control); with ELK1 it was 1.09 fold enrichment (6-mer frequency, TF over GST control); with GABPA it was 1.19 fold enrichment (6-mer frequency, TF over GST control); in the assay with ERG it was 1.17 fold enrichment (6-mer frequency, TF over GST control); in the assay with ELF1, 1.23 fold enrichment (6-mer frequency, TF over GST control); with EHF, 1.11 fold enrichment (6-mer frequency, TF over GST control). For the same sequence, the binding signal with SPI1 was 1.15 fold enrichment (6-mer frequency, TF over GST control); with SPIB, 1.21 fold enrichment (6-mer frequency, TF over GST control); with ELK3 it was 1.21 fold enrichment (6-mer frequency, TF over GST control).
